This is part of a sample that, as a whole, favours compounds with a hit. Of some 83,000 tested, about 20% had one in any assay.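 Growth was measured after 48 h exposure to one concentration of compound in 96-well plates. Values under 10 count as active.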 Values without a mark were called inactive. Activity calls are given as the source filed them.
tested on: MDA-MB-468 breast; experiment: NCI-60 one-dose screen, 48 h (100 = growth as untreated, 0 = no growth, -100 = all killed); conditions: 10 µM unless noted

Compound	growth
Clc1ccc(Nc2scc3[n+]2CCC3)cc1	86.3%
COc1cc2c3c(n(CCCN4CCCCC4)c(=O)c2cc1OC)-c1cc2c(cc1C3=O)OCO2	-84% (active)
COc1cc2c(cc1OC)C1(C)N(CC2)C(=O)OC1(C)C (stereo not given)	93.1%
C#Cc1cccc(NC(=O)Nc2ccc(NC(=O)CCl)cc2)c1	-53.7% [8.25 µM] (active)
O=C1/C(=C/c2ccc3c(c2)OCO3)SC(=S)N1C1c2ccccc2Oc2ccccc21	90.4%
Cc1cc(C)cc(C(=O)Nc2cccc(C#Cc3cccc4[nH]nc(N)c34)c2)c1	43%
COc1ccc(C(=O)c2cc(OC)c(OC)c(OC)c2)cc1/C=C/C(=O)c1ccc(OC)c(OC)c1	8.42% (active)
O=c1[nH]c(-c2ccccc2)nc(CN2CCCCC2)c1O	111%
CCN1/C(=C\c2cc[n+](CC)c3ccccc23)C=Cc2ccccc21	-9.93% (active)
O=C1Nc2ccccc2/C1=C/c1cn(CC(O)Cn2cc(/C=C3\C(=O)Nc4ccccc43)c3ccccc32)c2ccccc12 (stereo not given)	-84.8% (active)
O=C(CSc1ncccc1C(=O)O)Nc1ccc(Oc2ccccc2)cc1	101%
COc1ccc(N)c(-c2cc3c(c4c2[nH]c2ccc(OC)cc24)CCCC3)c1	94.5%
CCOc1ccc([C@H]2C(C(=O)c3ccc(Cl)cc3)C3(N[C@@H]2c2ccccc2)C(=O)Nc2ccc(Br)cc23)cc1 (stereo not given in full)	-17.1% (active)
CCCCCC#CC(=O)O	108%
CCN1C(=O)N(CC)C2C1NN=c1s/c(=C\c3ccccc3Br)c(=O)n12 (stereo not given)	27.5%
CCn1cnc(C[C@H](NC(=O)[C@@H](NC(=O)Nc2cc(C(F)(F)F)cc(C(F)(F)F)c2)C(C)C)C(=O)OC)c1	-81.1% [100 µM] (active)
Cc1ccc(Cc2cnc(NC(=O)CN3C(=O)/C(=C\c4ccccc4)SC3=S)s2)cc1	105%
O=[N+]([O-])c1cc(Cl)c2[nH]c3c(Cl)cc([N+](=O)[O-])cc3c2c1	-17.9% (active)
CC(C)C(NC(=O)C1(NC(=O)OCc2ccccc2)CCCC1)C(=O)O (stereo not given)	112%
O=C(CCCCCCCCC(=O)N/N=C\c1cc(Cl)ccc1O)N/N=C\c1cc(Cl)ccc1O	-16% (active)

Compound	growth
COc1ccc(/C=C/C(=O)c2ccc(O)c(CN3CCN(c4cc5c(cc4F)c(=O)c(C(=O)O)cn5C4CC4)CC3)c2)cc1	3.04% (active)
COc1cc(/C=N/NC(=O)c2cn(C3CC3)c3c(OC)c(N4CC5CCCNC5C4)c(F)cc3c2=O)ccc1O (stereo not given)	54.8%
CCCCCCCCCCCC[n+]1c(C)cc(N)c2ccccc21	-34% (active)
CO[C@@H](C)Cn1c(=O)n(C)c2cnc3ccc(-c4cncc(C(C)(C)O)c4)cc3c21	-45.9% (active)
N#Cc1ccc(O)c(C2=NCC(Cc3ccccc3)O2)c1 (stereo not given)	33.5%
C[C@@H](Nc1c(C#N)cnc2ccc(-c3cnc(N)nc3)cc12)c1ccccc1	-8.47% (active)
CCc1ccccc1-n1[nH]c(C)c(C=N)c1=O	90.3%
CCCCCCCCCCCCCC[n+]1cccc(C(N)=O)c1	-59.9% (active)
Clc1ccc(N2N=C(c3cccc(Nc4ccncc4)c3)CC2c2ccc(Br)cc2)cc1 (stereo not given)	-27.1% (active)
O=C1NC(=S)NC(=O)C1CC(=O)n1c(-c2ccccc2)nc2ccccc21	105%
COc1ccc(-c2[nH]c(=S)n(C(CC3(C)NCC(=O)N3n3c(-c4ccccc4)cc(C)nc3=S)c3ccc(OC)cc3)c(=O)c2Br)cc1 (stereo not given)	-14.9% (active)
CCOC(=O)c1ccc2c(c1)[n+](=O)c(C(C)=O)c(C(F)(F)F)n2[O-]	-37% (active)
Cc1c(-c2ccccc2)[nH]c2ccccc12	88.1%
C=C1C(=O)O[C@H]2[C@H]1CC/C(COC(=O)n1ccnc1C)=C\CC[C@@]1(C)O[C@@H]21	76.4%
FC(F)(F)c1ccc(Cn2cc(CSc3nc4ccccc4s3)nn2)cc1	98.7%
N#Cc1ccccc1Cn1c2nc(=N)c3ccccc3c-2nc2ccccc21	24.3%
CC(C)NC(=O)OCc1c(COC(=O)NC(C)C)c(-c2ccc(Cl)cc2)n2c1CCC2	-8.97% (active)
COC[C@]12CCC(C)(C)C[C@H]1C1=CC[C@@H]3[C@@]4(C)CCCNC(C)(C)[C@@H]4CC[C@@]3(C)[C@]1(C)CC2	-82.1% (active)
NC(N)=N/N=C/c1ccc(Cl)cc1	44%
Cc1ccc2c(NCCCN(C)C)c3c(C)nn(C)c3nc2c1	22.1%
